From PubChem BioAssay (NCATS)
Inconclusive results are not listed. Activity calls are given as the source filed them. The call rests on the fitted dose curve; in most records, active means well fitted inhibition curve with a large enough effect; inconclusive means small, poorly fitted or top-dose-only effect; inactive means no such curve, though single readings can be large or run the other way.

assay: qHTS Screen of the MIPE 4.0 Collection Against Ewings Sarcoma (EW8) (AID 1259255); conditions: EW8 Ewing sarcoma viability, CellTiter-Glo, 48 h; series mostly up to 45.8 µM; viability: at the top concentration; further: nearly all actives have a fitted effect of over 35% in size;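 on viability: 100% = DMSO-treated cells and 0% = medium-only wells without cells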
From the text: There is a large unmet medical need for treatments for Ewing sarcoma, a pediatric sarcoma. We sought to identify compounds that inhibited Ewing sarcoma cells in vitro with the goal to then test promising drugs in two drug combinations in vitro to look for synergistic drug combinations. Promising combinations would then proceed to additional validation, including in vivo testing.
Using the NCATS developed oncology compound library called the Mechanism of Interrogation Plate (MIPE), four Ewing sarcoma cell lines were evaluated (TC32, TC71, RDES, EW8). Compounds, in a 12-point titration series, were incubated with cells for 48 hours and the read out was cell viability (CellTiter-Glo from Promega). These initial experiments were used to select appropriate concentrations of each single agent for subsequent two-drug matrix combinations such that the concentrations in the matrices would span both activity and non-activity.
Cells, in the log phase of growth, were seeded in 5 uL of RPMI plus 5% FBS, […] L-glutamine, 100 U/ml penicillin and 100 ug/ml streptomycin into 1536-well solid-bottom white tissue culture treated Greiner Bio One Plates (789173-F) using a MultiDrop Combi (Thermofisher Scientific) dispenser and a small sterile cassette. One column was media alone to be used as a :"no cells" control. The plates were then covered with sterilized stainless steel gasketed lids from Kalypsys. After allowing cells to attach for 4 hours, 23 nL of test compound or control (negative control DMSO and positive control 9.2 uM Bortezomib-final) were added from a 1536-well polypropylene compound source plate to each well using a 1536 head pin tool from Kalypsys. Cells were then incubated for 48 hours at 37C, 95% relative humidity and 5% CO2. After 48 hours, plates were removed from the incubator and 3 uL of CellTiter-Glo (Promega) was added using an Aurora Flying Reagent Dispenser Bioraptor. Plates were incubated at room temperature for 10 minutes prior to reading the luminescence on the Viewlux (PerkinElmer). The relative luciferase units are used to calculate the percent activity using the activity of DMSO in the cells and no cells columns for normalization of no inhibition and full inhibition respectively.
Potency means the concentration at half of the fitted maximal effect.

Row | SMILES | Potency | viability
1 | CC(C)=CCCC(C)=CCCC(C)=CCSc1ccccc1C(=O)O | 2640 nM (active) | –
2 | CN1c2cc(O)c(N=NC(N)=O)cc2CC1S(=O)(=O)O (stereo not given) | – | 111% (inactive)
3 | CN(C)CC=CC(=O)Nc1cc2c(Nc3ccc(F)c(Cl)c3)ncnc2cc1O[C@H]1CCOC1 | 20900 nM (active) | –
4 | Cc1ccc(CN2CCNCC2)cc1NC(=O)CNc1ccc(F)c(F)c1 | 26400 nM (active) | –
5 | O=C(Nc1ncc(-c2cc(C(F)F)nn2-c2c(Cl)cccc2Cl)s1)C1CC1 | 469 nM (active) | –
6 | CC[C@@H]1C(=O)N(C)c2cnc(Nc3ccc(C(=O)NC4CCC(N5CCN(CC6CC6)CC5)CC4)cc3OC)nc2N1C(C)C (stereo not given in full) | 74.3 nM (active) | –
7 | CC(C)[C@H](C(=O)Nc1ccc(C(=O)NO)cc1)c1ccccc1 | 526 nM (active) | –
8 | Cc1ccc(-c2ncn(-c3ccc(Nc4nccc(-c5cccc(N6CCOCC6)c5)n4)cc3)n2)cn1 | 93.5 nM (active) | –
9 | COc1ccc2c(OCc3nnc4ccc(-c5ccccc5)nn34)ccnc2c1 | – | 122% (inactive)
10 | C[C@@H](Oc1cc(-n2cnc3ccc(CN4CCN(C)CC4)cc32)sc1C(N)=O)c1ccccc1C(F)(F)F | 74.3 nM (active) | –
11 | O=C(NCCS(=O)(=O)c1ccc(C(F)(F)F)cn1)c1ccc(Cl)cc1 | – | 99.5% (inactive)
12 | O=C(c1cncc(Br)c1)N1CCC(N2CCCC2)CC1 | – | 105% (inactive)
13 | COc1ccc(-n2nc(C(N)=O)c3c2C(=O)N(c2ccc(N4CCCCC4=O)cc2)CC3)cc1 | – | 118% (inactive)
14 | NC(=O)Nc1cc(-c2cccc(F)c2)sc1C(=O)N[C@H]1CCCNC1 | 166 nM (active) | –
15 | CN1CCN(c2ccc3nc(-c4c(N)c5c(F)cccc5[nH]c4=O)[nH]c3c2)CC1 | 5900 nM (active) | –
16 | COC(=O)Nc1nc2ccc(C(=O)c3ccc(F)cc3)cc2[nH]1 | 662 nM (active) | –
17 | Cc1cc(Nc2cc(N3CCN(C)CC3)nc(Sc3ccc(NC(=O)C4CC4)cc3)n2)n[nH]1 | 296 nM (active) | –
18 | CS(=O)(=O)N1CCN(Cc2cc3nc(-c4cccc5[nH]ncc45)nc(N4CCOCC4)c3s2)CC1 | 1660 nM (active) | –
19 | COCCn1c2c([n+](Cc3cnccn3)c1C)C(=O)c1ccccc1C2=O | 4.7 nM (active) | –
20 | CC1(C)CC(=O)c2c(C(F)(F)F)nn(-c3ccc(C(N)=O)c(NC4CCC(OC(=O)CN)CC4)c3)c2C1 (stereo not given) | 209 nM (active) | –

Row | SMILES | Potency | viability
21 | Cc1cc(Nc2nc(N[C@@H](C)c3ccc(F)cc3)c(C#N)cc2F)n[nH]1 | 1050 nM (active) | –
22 | CC(C)c1ccccc1Cc1cc(C(=O)Nc2ccc(S(=O)(=O)c3ccccc3C(C)(C)C)cc2)c(O)c(O)c1O | 8330 nM (active) | –
23 | Nc1ccc(C(=O)c2cc3c(ccc4ccccc43)[nH]2)cc1 | 1870 nM (active) | –
24 | Cn1c2cc(S(C)=O)sc2c2cnn(Cc3cccc(N)c3)c(=O)c21 (stereo not given) | – | 113% (inactive)
25 | Nc1nc(-c2nn(Cc3ccccc3F)c3ncccc23)nc(N)c1N1CCOCC1 | – | 99.2% (inactive)
26 | O=C(O)C1(Cc2cccc(Nc3nccs3)n2)CCC(Oc2cccc(Cl)c2F)CC1 (stereo not given) | 743 nM (active) | –
27 | CCCCc1nc2cc(C=CC(=O)NO)ccc2n1CCN(CC)CC | 469 nM (active) | –
28 | Cc1cn(-c2cc(NC(=O)c3ccc(C)c(Nc4nccc(-c5cccnc5)n4)c3)cc(C(F)(F)F)c2)cn1 | – | 107% (inactive)
29 | CC(=O)OCCN1C(=O)c2c(C)nc3ccc(S(=O)(=O)N4CCOCC4)cc3c2C1=O | – | 112% (inactive)
30 | Cc1[nH]nc2ccc(-c3cncc(OC[C@@H](N)Cc4ccccc4)c3)cc12 | 833 nM (active) | –
31 | O=C(CCCCCCC(=O)Nc1ccc([C@H]2O[C@@H](CSc3nc(-c4ccccc4)c(-c4ccccc4)o3)C[C@@H](c3ccc(CO)cc3)O2)cc1)NO | 4690 nM (active) | –
32 | Cc1coc2c1C(=O)C(=O)c1c-2ccc2c1CCCC2(C)C | – | 102% (inactive)
33 | CCCCCN(CCC12CC3CC(CC(C3)C1)C2)C(=O)NCCCc1ccncc1 | 18700 nM (active) | –
34 | C[C@@H](Oc1cc(-c2cnn(C3CCNCC3)c2)cnc1N)c1c(Cl)ccc(F)c1Cl | 10500 nM (active) | –
35 | COc1cc2c(Oc3ccc(-c4cnc(Nc5ccc(F)cc5)n(C)c4=O)cc3F)ccnc2cc1OCCCN1CCOCC1 | 18700 nM (active) | –
36 | CNc1nccc(-c2cccnc2Oc2cc(C(=O)Nc3cccc(C(F)(F)F)c3)ccc2C)n1 | 18700 nM (active) | –
37 | Cc1cn2c(-c3cn[nH]c3)cnc2c(Nc2ccc(C(=O)N3CCNCC3)cc2F)n1 | 16600 nM (active) | –
38 | O=c1[nH]nc(Sc2ncc([N+](=O)[O-])s2)n1-c1ccc2c(c1)OCCO2 | 2960 nM (active) | –
39 | COc1cc2c(Oc3ccc4[nH]c(C)cc4c3F)ncnc2cc1OCCCN1CCCC1 | 23500 nM (active) | –
40 | CCCCN1CCC(CNC(=O)c2c3n(c4ccccc24)CCCO3)CC1 | 14800 nM (active) | –
